The whole screen tested about 320,000 compounds, of which about 8,000 (2.5%) were called active. For the sample, actives were picked, then their nearest neighbours and some compounds at random. Values without a mark were called inactive. Rule as the data show it: active = activation above about 47%; inactive = the rest.

This assay deals with Aryl hydrocarbon receptor (Homo sapiens) (UniProt P35869). The experiment in a line: AHR activators, primary screen, cell-based, luminescence, luciferase reporter, human (AID 2796).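 Also: 0% = vehicle wells and 100% = reference agonist.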 Conditions: AHR-responsive luciferase reporter cells, at 5 µM, hits give high values. In general terms: A reporter such as luciferase makes a cellular process visible.
Aryl hydrocarbon receptor (Homo sapiens), sequence (P35869 whole entry, looked up): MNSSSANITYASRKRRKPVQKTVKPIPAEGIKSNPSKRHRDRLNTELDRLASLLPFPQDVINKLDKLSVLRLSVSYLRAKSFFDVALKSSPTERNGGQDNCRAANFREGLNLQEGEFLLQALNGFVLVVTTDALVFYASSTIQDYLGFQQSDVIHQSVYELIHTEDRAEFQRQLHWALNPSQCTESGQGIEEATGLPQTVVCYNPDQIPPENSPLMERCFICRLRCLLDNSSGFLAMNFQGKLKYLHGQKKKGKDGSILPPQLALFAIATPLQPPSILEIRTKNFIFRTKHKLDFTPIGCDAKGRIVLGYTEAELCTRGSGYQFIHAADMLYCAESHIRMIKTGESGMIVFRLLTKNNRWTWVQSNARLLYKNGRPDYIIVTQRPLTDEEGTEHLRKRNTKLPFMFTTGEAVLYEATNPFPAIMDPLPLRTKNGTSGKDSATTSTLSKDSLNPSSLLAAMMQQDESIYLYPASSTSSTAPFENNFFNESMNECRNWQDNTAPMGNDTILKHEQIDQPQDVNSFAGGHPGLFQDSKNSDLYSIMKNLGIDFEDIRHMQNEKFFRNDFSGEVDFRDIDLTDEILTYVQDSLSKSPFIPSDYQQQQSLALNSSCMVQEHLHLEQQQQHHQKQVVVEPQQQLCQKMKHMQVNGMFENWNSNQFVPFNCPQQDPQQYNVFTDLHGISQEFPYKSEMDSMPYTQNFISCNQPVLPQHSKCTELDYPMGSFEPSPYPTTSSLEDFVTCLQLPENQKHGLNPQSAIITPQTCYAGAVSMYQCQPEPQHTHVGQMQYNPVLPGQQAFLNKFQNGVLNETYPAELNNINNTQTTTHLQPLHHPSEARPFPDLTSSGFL
On to `CCOc1ccccc1NC(=O)COc1ccc(S(=O)(=O)N2CCCC2)cc1`, for which the activation is 7.9%. The same measure for `CC(C)C(NC(=O)c1cccc(S(=O)(=O)N2CCOCC2)c1)C(=O)NCCc1ccccn1` (centres undefined): -6.5%; for `NC(=O)c1oc2ccccc2c1NC(=O)Cc1ccccc1`: 0.99%; for `O=C1NC[C@@H](Cc2ccc(O)cc2)N(CCc2cccc(F)c2)C1=O`: -0.45%. As for `O=C(COC(=O)c1ccc([N+](=O)[O-])cc1Cl)NC(=O)c1ccccc1`, the figure is 0.29%. The same measure for `C=CCn1cc(C(=O)NCc2ccc(Cl)cc2)c(=O)c2cc(S(=O)(=O)N(CC)CC)ccc21`: 11.3%; for `CCC(CO)Oc1cc(NC(=O)c2cccc3ccccc23)c2ncn(C(C)C)c2c1` (centres undefined): 5.86%; for `COc1ccc(CC(=O)OC(C)C(=O)Nc2ccc(S(N)(=O)=O)cc2)cc1` (centres undefined): 0.17%. `O=c1[nH]c(N2CCOCC2)nc2ccccc12`: the activation was 2.44%. Consider `CCN(CC)S(=O)(=O)N1CCC(C(=O)NC(C)CCc2ccccc2)CC1` (centres undefined), for which the activation was -1.06%. For `CN(CC(=O)Nc1ccc(Cl)cc1)C(=O)c1ccc(COc2ccccc2)cc1`, the activation is 0.65%. For the compound `Cc1nn(-c2ccccc2)c(NC(=O)c2cccs2)c(-c2ccc(Cl)cc2)c1=O`, the activation was 0.87%.

Consider `CCN(CC(=O)Nc1ccccc1C(F)(F)F)C(=O)C1CCN(C(=O)Nc2ccccc2)CC1`, for which the activation is 0.13%. For `O=c1c(-c2ccc(Cl)cc2)[n+]([O-])c2ccccc2n1OCc1nc2ccccc2[nH]1`, the activation was 24.5%. For the compound `Fc1ccc(CSc2nnc(-c3cc4c(s3)-c3ccccc3CC4)o2)cc1`, the activation was 51.6% (active).

For `CCCCCCSc1ccc(-c2nc3ccc(Cl)cn3c2NCc2ccccc2)cc1`, the activation is 1.54%. As for `C#CCNC(=O)C1=C[C@@H](c2ccccc2)[C@H](CCCO)[C@@H](OCC)O1`, the activation is 1.77%. With `Cn1c(N2CCOCC2)c(C=O)c2ccccc21`, the activation was 1.65%. Regarding `COc1ccc(S(=O)(=O)N2CCC(C(=O)N3CCCC3)CC2)cc1C`, the activation is -0.5%. For the compound `Cc1ccc2nc(C)cc(N/N=C/c3ccc(F)cc3)c2c1`, the activation was 10.9%. As for `COc1ccccc1C(=O)Nc1ccc(NC(=O)c2ccco2)c(C)c1`, the figure is 40.4%. As for `c1ccc2[nH]c(-c3nc4ccccc4[nH]3)nc2c1`, the figure is 71.2% (active); as for `Cc1ccc(N2C(=O)C(NC(=O)c3c(F)cccc3F)(C(F)(F)F)C3=C2CC(C)(C)CC3=O)cc1` (centres undefined), 2.49%. As for `O=[N+]([O-])c1ccc(Oc2ccc(F)cc2Br)c2ccncc12`, the activation is 15.1%.

With `CN(C)S(=O)(=O)c1ccc2oc(SCC(=O)Nc3ccccc3F)nc2c1`, the activation is 10.3%.

With `O=C(CCS(=O)(=O)Cc1ccccc1)Nc1ccc2c(c1)OCCO2`, the activation was 3.19%. The same measure for `Cc1nn(C)c(C)c1Sc1ccccc1N`: 2.57%; for `CSc1ccc(C#N)cc1NC(=O)c1cccc(Cl)c1`: 58.8% (active); for `N#Cc1ccccc1NC(=O)c1cccc(COc2ccc(Cl)cc2Cl)c1`: -4.79%. For the compound `COc1ccc(CCNc2nc(C)cc(C)n2)cc1OC`, the activation was 4.65%. With `CCNCCC(=O)N1c2ccccc2Sc2ccc(NC(=O)OCC)cc21`, the activation is 12.7%. For the compound `Cc1cccc(NC(=O)c2nnn(-c3cccc(C(F)(F)F)c3)c2N)c1`, the activation was -4.69%. For the compound `CC1Cc2ccccc2N1CC(=O)Nc1ccc2c(c1)OC(F)(F)O2` (centres undefined), the activation is 61.4% (active).

Turning to `CCN(c1ccccc1)S(=O)(=O)c1ccc(C(=O)Nc2nccs2)cc1`, the activation is 3.71%. As for `Cc1cc(=O)oc2c3c(cc(OCC(=O)NCc4ccccn4)c12)OC(C)(C)CC3`, the activation was 4.58%. Consider `Brc1ccc(C2=CC(c3ccco3)n3ncnc3N2)cc1` (centres undefined), for which the activation is 95.6% (active). In the case of `CCOc1ccc(S(=O)(=O)Nc2nc3cc(OC)ccc3s2)cc1`, the activation is -1.36%. As for `CCc1noc(C)c1C(=O)Nc1nc(-c2ccccc2)cs1`, the activation was 55.4% (active). On to `CC(=O)Nc1ccc(C(=O)Nc2nc(-c3cc(C)n(Cc4ccccc4)c3C)cs2)cc1`, for which the activation was 2.48%. Consider `O=C(CN1CCN(c2nc(-c3ccccc3)cs2)CC1)NCc1ccc2c(c1)OCO2`, for which the activation is 0.54%. Consider `CCc1ccc(NC(=O)CS(=O)CC(=O)N2CCN(c3ccccc3F)CC2)cc1` (centres undefined), for which the activation is -1.39%. On to `CNC(=O)Nc1cc(C(C)(C)C)no1`, for which the activation is 1.28%. Take `COc1cc(OC)c(C(=O)NCc2ccc3c(c2)OCO3)cc1OC`: the activation is 14%. In the case of `CCn1c(NC(=O)c2nn(C)cc2Br)nc2ccccc21`, the activation is 122% (active).

With `O=C(c1snnc1-c1ccccc1)N1CCOCC1`, the activation was 2.54%. The same measure for `COc1ccc(/C=C(\NC(=O)c2ccc(OC)c(OC)c2)C(=O)NCCc2c[nH]c3ccccc23)cc1`: 13.8%; for `O=C(Cn1cncn1)N/N=C/c1c2ccccc2cc2ccccc12`: 84.8% (active). Take `O=C(CN(Cc1ccc(Br)cc1)S(=O)(=O)c1ccccc1)NCc1ccncc1`: the activation was 1.87%. Consider `Cc1c(/C=N\NC(=O)c2cc3ccccc3o2)c2ccccc2n1C`, for which the activation is 26.2%. Consider `O=C(N/N=C/c1ccc2c(c1)OCO2)C(=O)N1CCCC1`, for which the activation was 38.1%.

On to `CC(Sc1nnc(C2CC2)n1C1CC1)C(=O)Nc1ccc(C(N)=O)cc1` (centres undefined), for which the activation was -0.58%. Turning to `COc1ccc(C2CC(c3cccs3)=NN2c2ccccc2)cc1` (centres undefined), the activation was 3.12%. As for `COc1ccc(-c2sc3ccc(OC)cc3c2C#Cc2ccccn2)cc1`, the figure is 70.4% (active); as for `OCc1ccc(-c2ccccc2)c(-c2ccccc2)c1`, -2.37%. As for `CC(=O)N1c2ccc(S(=O)(=O)N3CCCC(C(=O)Nc4ccc(C)cc4C)C3)cc2CC1C` (centres undefined), the figure is 0.6%; as for `CC(=O)Nn1cc2c(=O)n(C)c(=O)n(C)c2c1`, 1.7%.

Consider `Oc1cccc2ccc(/C=C/c3ccc(Br)s3)nc12`, for which the activation is 52.2% (active). The same measure for `COc1ccc(C(=O)NC(=S)Nc2ccccc2N2CCN(S(C)(=O)=O)CC2)cc1OC`: 0.97%. As to `CCN(c1ccccc1)S(=O)(=O)c1ccc(C(=O)Nc2ccccc2OC)cc1`, the activation was 1.62%.

Consider `C[C@@H]1NC(=O)c2cc([N+](=O)[O-])cc(F)c2NCCC[C@@H](C(N)=O)NC(=O)[C@H](CC(N)=O)NC1=O`, for which the activation is -4.67%. Consider `COc1ccc(S(=O)(=O)N2CCCCC2)cc1NC(=O)COc1ccccc1`, for which the activation is -0.98%. The same measure for `Cc1ccc(C(=O)N(CC(=O)NC2CCCC2)c2ccc(F)cc2)s1`: 2.22%; for `COc1ccc(/C=C(\C#N)c2c[nH]c3ccccc23)cc1`: 53.6% (active). On to `COc1ccc(NC(=O)CN(C)CC(=O)Nc2cccc(C(F)(F)F)c2)cc1`, for which the activation is 0.79%. The same measure for `O=C(NC(=S)N1CCN(Cc2ccccc2)CC1)c1ccccc1`: 2.61%; for `Cc1ccc(-n2ncc3c(Nc4cccc(C(=O)O)c4)ncnc32)cc1`: -0.95%; for `O=S(=O)(Nc1cc(S(=O)(=O)N2CCOCC2)ccc1N1CCCC1)c1cccs1`: 1.52%. As for `Cc1csc(=Nc2ccccc2)n1CCO`, the figure is 4.51%; as for `CCOC(=O)CCP(=O)(O)C(O)(c1ccccc1)c1ccccc1`, -2.52%; as for `Cn1c(=O)c2c(SCC(=O)N3CCOCC3)nc(C3CC3)nc2n(C)c1=O`, 7.71%.

Consider `Cc1ccc(Cl)cc1NC(=O)C1CCCN(c2cnccn2)C1` (centres undefined), for which the activation was 80% (active). In the case of `Cc1ccc(NC(=O)COC(=O)CNC(=O)c2ccc(Cl)cc2Cl)cc1S(=O)(=O)N1CCOCC1`, the activation was -1.57%. In the case of `CCOC(=O)c1cc(S(=O)(=O)NCCc2ccc(OC)c(OC)c2)cn1C`, the activation was 1.77%. Regarding `CCN1CCN(C(=O)c2cc3cc4ccc(OC)cc4nc3s2)CC1`, the activation was 2.17%. In the case of `O=C(Nc1ccc2oc(-c3ccc4ccccc4c3)nc2c1)c1cccs1`, the activation is 33.5%. On to `COc1ccc(CN2CCN(Cc3cn(C)nc3-c3ccccc3)CC2CCO)c(C)c1C` (centres undefined), for which the activation is 2.04%. As for `CCCCn1c(N)c(N(CCOC)C(=O)CSCC(=O)Nc2cccc(C)c2)c(=O)[nH]c1=O`, the activation was 1.66%.

For the compound `CCC(CC)COC(=O)C1=C(C)NC(=O)NC1c1ccc([N+](=O)[O-])cc1` (centres undefined), the activation was -3.02%. The same measure for `Cc1cc(/C=C(/C#N)C(=O)Nc2ccc(Cl)cc2)c(C)n1-c1cccnc1`: 76% (active).

For the compound `COc1ccccc1N1CCN(C(=O)c2cc3c(-c4ccc(Cl)cc4)nn(C)c3s2)CC1`, the activation is 121% (active).

As for `CC(C)(C)C1CCC(=NNC(=O)c2ccc(Br)o2)CC1` (centres undefined), the activation is 9.69%. As for `COc1ccc(C(=O)NC(=S)N2CCNC(=O)C2CC(=O)OC(C)C)cc1` (centres undefined), the figure is 5.47%. Regarding `N#Cc1c(N2CCCCC2)nc(N)c2c(N)nc(SCC(=O)O)cc12`, the activation is 6.26%. Consider `C=CCNC(=O)COc1coc(CN2CCN(Cc3ccccc3)CC2)cc1=O`, for which the activation was 1.03%. Consider `CSCCC1NC2(C(=O)Nc3ccc(Cl)cc32)[C@@H]2C(=O)N(C3CCCC3)C(=O)[C@H]12` (some centres undefined), for which the activation was 8.17%. As for `Cc1ccc(C(=O)NNC(=O)c2cccs2)cc1`, the figure is -3.24%; as for `O=C(Nc1ccc(S(=O)(=O)Nc2ccccn2)cc1)c1ccccc1`, -0.84%. Consider `O=C(COc1ccc([N+](=O)[O-])cc1)Nc1cccc(C(=O)Nc2ccccc2C(=O)O)c1`, for which the activation is -3.04%. As for `NNC(=O)c1oc2nc(-c3ccccc3)cc(-c3ccco3)c2c1N`, the activation was 76.1% (active). With `Cc1ccsc1C(=O)N[C@@H](C)c1nnc2ccccn12`, the activation is 1.3%. `CSCCC(NC(=O)COc1ccccc1)C(=O)N(C)CC(=O)Nc1ccc(C)cc1` (centres undefined): the activation was 1.75%. Consider `Cc1ncn2cc(-c3ccc(Cl)cc3Cl)[nH]c(=O)c12`, for which the activation was 56.5% (active). Take `Brc1ccc2c(c1)[C@H]1OCC[C@H]1[C@@H](c1cccs1)N2`: the activation is 77.4% (active). With `CCOC(=O)C(=Cc1ccccc1OC)C(=O)OCC`, the activation is -3.1%.
